What all share (test): PBM binding z-score (relative to random genomic background probes); higher = stronger binding; sequences stand for … in GC…GCGATTGACAGCGTAGAATGAAGG
The subject of assay [1] is RARb homodimer (NR concentration 270 nM). A digest of the protocol:
(§1)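 Scanned fluorescence from custom Agilent 4×180K protein-binding microarrays was regression-normalized. Binding z-scores use random background probes as reference. Ligand-free nuclear receptor dimers were incubated on the arrays for 1 h and detected with antibodies against each partner (one per run).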

In assay [2] the test system is RARg:RXRa (NR concentration 270 nM, RXRa partner concentration 90 nM). A digest of the protocol: as §1
Assay [3] has as its system RARg homodimer (NR concentration 270 nM). A digest of the protocol:
as §1

The subject of assay [4] is RXRa DBDmut IVT, anti-RXR (DBD mutation: RXRa K156A/R161A, NR concentration 90 nM). In short, it runs like this: as §1
The subject of assay [5] is RXRa homodimer (NR concentration 180 nM). A digest of the protocol: as §1
Assay [6] deals with THRa:RXRa (NR concentration 90 nM, RXRa partner concentration 90 nM). In short, it runs like this: as §1
Assay [7] has as its system THRa homodimer (NR concentration 90 nM). In short, it runs like this: as §1
Assay [8] deals with VDR homodimer (NR concentration 270 nM). In short, it runs like this:
as §1

With GTACCGAGGTGAATAGGTCGTTGATGAGTAGGCG, the PBM binding z-score in assay [1] was 1.73; in assay [2] it was 2.95; in assay [3], 1.64; in assay [4], -0.0161; in assay [5] it was 2.11; in assay [6], 2.15. In addition, the PBM binding z-score in assay [7] was 0.482; in assay [8], 0.202.

GCATATAGGTAATACAAGGTGAACGTCCGATTGT: the PBM binding z-score in assay [1] was 0.986; in assay [2], 0.615; in assay [3], 0.716; in assay [4], 0.418; in assay [5], 0.745; in assay [6], 4.18. The figures for the PBM binding z-score in assay [7] and in assay [8] were 1.38 and 0.386, respectively.

Regarding CCTATTAGTTGACAATAAGGGCAACCGAAGCTCG, the PBM binding z-score in assay [1] was determined as 1.52; in assay [2] it was 1.04; in assay [3], 0.963; in assay [4], 0.782; in assay [5], 0.644; in assay [6], 1.8. The values for the PBM binding z-score in assay [7] and in assay [8] were 0.906 and 0.927, respectively.

The values are drawn from the supplement of paper PMC6555819.
